# Bioassay records: PubChem BioAssay, National Center for Advancing Translational Sciences (NCATS)
# Compounds with a hit are over-represented: about 4.6% of the library has one in this group of screens.
# HCV inh – qHTS Assay for Inhibitors of Hepatitis C Virus (HCV). hit rate 3.4% among 340,000. Huh7.5.1 HCVcc-Cre infection, luciferase reporter, 44 h. AID 651820, 2012. Potency, µM (top dose mostly 41.8 µM), inactives show top-dose activity change, negative = inhibition, usual class: inhibitors; active = well fitted inhibition curve with a large enough effect; inconclusive = small, poorly fitted or top-dose-only effect, or another doubt; inactive = no such curve, though single readings can be large or run the other way
#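 1,000 cells/well; 4 h culture; + compound; + HCVcc-Cre (~0.5 moi); 44 h; luciferase substrate, RT 15 min; read 15 sec.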
# Vaccinia mCherry – qHTS for Stage-Specific Inhibitors of Vaccinia Orthopoxvirus: mCherry Reporter Primary qHTS; Vaccinia virus mCherry reporter infection, fluorescence; Potency, µM (titrated, usually from 36.5 µM), without a hit: at the top dose activity change, negative = inhibition, usual class: inhibitors; hit rate 0.63% among 310,000; AID 720579, 2013; calls by dose curve; tested in A549 cells; note: nearly all actives have a fitted effect of over 35% in size
# Marburg entry inh – qHTS for inhibitors of binding or entry into cells for Marburg Virus. Potency, µM (top dose mostly 37.8 µM), inactives show at the highest dose activity change, negative = inhibition, usual class: inhibitors. Marburg virus pseudotyped entry inhibition, cell reporter. AID 540276, 2011. hit rate 1.8% among 300,000; calls by dose curve; tested in HEK293 cells
# LASV entry inh – qHTS for Inhibitors of binding or entry into cells for Lassa Virus; Lassa virus pseudotype entry inhibition, cell reporter; Potency, µM (series often up to 37.9 µM), for the others: at the top dose activity change, negative = inhibition, actives largely listed as inhibitors; hit rate 1.2% among 300,000; calls by dose curve; tested in HEK293 cells; note: nearly all actives have a fitted effect of over 50% in size
# Vaccinia Venus – qHTS for Stage-Specific Inhibitors of Vaccinia Orthopoxvirus: Venus Reporter Primary qHTS; Vaccinia virus Venus reporter expression, fluorescence; Potency, µM (top dose mostly 36.5 µM), without a hit: at the top dose activity change, negative = inhibition, most hits filed as inhibitors; hit rate 0.46% among 330,000; AID 720580, 2013; calls by dose curve; tested in A549 cells; note: nearly all actives have a fitted effect of over 30% in size
# The depositor's hits bear a star; i = inactive; ? = inconclusive; nt = not tested or not shown; ! = repeats disagree; [ ] = another dose, or the depositor's remark. % is set by controls: 0 for no effect and ±100 for the full control effect; potency is the fitted concentration of half-maximal effect.
SMILES,HCV inh,Vaccinia mCherry,Marburg entry inh,LASV entry inh,Vaccinia Venus
CC(O)CNCCNCc1c(OCc2ccccc2)ccc2ccccc12 (stereo unspecified),?,-2.5%,?,9.2µM*,-26.0%
CCn1c(-c2ccc(C)cc2)nn(CC(=O)NCCc2ccccc2)c1=S,?,-13.7%,8.91µM*,?,-25.3%
O=C(Nc1ccc([N+](=O)[O-])cc1)C1CC1(c1ccccc1)c1ccccc1 (stereo unspecified),?,0.7%,?,-7.6%,-16.8%
Cc1ccccc1CN1CCCN(CC(=O)Nc2ccc3c(c2)OCCO3)S1(=O)=O,nt,-5.0%,nt,?,-5.4%
Cc1c(C(=O)NCC2(c3ccccc3)CCOCC2)cnn1-c1nccc(-c2ccco2)n1,nt,-4.2%,nt,nt,-0.1%
COC(=O)C1=C(C)N(Cc2ccccc2)C(=NCc2ccc3c(c2)OCO3)NC1CCc1ccccc1 (stereo unspecified),nt,nt,-11.9%[14.2 µM],?,nt
C[C@@H]1CN([C@H](C)CO)C(=O)c2cc(NC(=O)Nc3ccc(C(F)(F)F)cc3)ccc2O[C@H]1CN(C)Cc1ccc(Cl)c(Cl)c1,9.1%,?,nt,nt,10µM*
Cc1cc(C)c(C(=O)N(C)CC2CCCN(CCc3ccccc3F)C2)o1 (stereo unspecified),nt,-1.8%,?,1.0%,-17.8%
CC1C(=O)O[C@@H]2C[C@@H](C)[C@@H]3CCC(=O)[C@@]3(C)[C@@H](O)[C@H]12 (stereo partly specified),18.1%,i,nt,nt,1.1%
Nc1c(Cl)cc(C=O)cc1Cl,nt,-10.5%,nt,nt,-1.8%
Cc1cccc(C)c1NC(=O)C(=O)NCC(c1cccnc1)N1CCc2ccccc21 (stereo unspecified),nt,-12.6%,nt,2.5%[46.1 µM],-17.7%
CCn1c(N)[n+](CC(=O)Nc2ccc(SC(F)F)cc2)c2ccccc21,?,?,4.47µM*,?,-23.8%
Cc1nc(N2CCC(C)CC2)c2c(C)c(C(=O)Nc3cccc(C(F)(F)F)c3)sc2n1,?,i,?,-10.7%,-23.1%
C1=CN2CC=Cc3cc(/C=C/c4ccnc5ccccc45)cc(c32)C1,nt,-4.7%,nt,nt,169.4%
c1cc2c3c(c1)CCCN3CCC2,nt,-9.9%,nt,nt,-25.5%
O=C(CNc1cc(S(=O)(=O)N2CCCC2)ccc1OCC(F)(F)F)Nc1ccc(SC(F)F)cc1,?,?,8.2µM*,18.4µM*,?
OCC1(Cc2ccc(Cl)cc2)CCN(CCCc2ccccc2)CC1,12.6µM*,i,?,?,-24.1%
Cc1cc(C)c(CSc2ncc(-c3ccc([N+](=O)[O-])cc3)[nH]2)c(C)c1,11.2µM*,-0.4%,?,-0.4%,-28.6%
C=C(C)Cn1c(CN(C)Cc2ccccc2)nc2c1c(=O)n(C)c(=O)n2C,11.2µM*,nt,nt,nt,nt
O=S(=O)(c1cccc(C(F)(F)F)c1)n1c(/C=C/c2ccccc2)nc2ccccc21,nt,-15.9%,nt,?,-19.7%
CCC1CCCCN1S(=O)(=O)c1cc2c3c(c1)CC(=O)N3CCC2 (stereo unspecified),nt,-14.1%,nt,-1.6%[46.1 µM],-11.1%
Cc1nn(-c2ccccc2)c(Cl)c1CN(C(=O)CCl)c1ccc(Cl)cc1,10µM*,-1.0%,?,?,-23.8%
COc1ccc(C(=O)N/N=C/c2ccc(OC)c(CN3CCCc4ccccc43)c2)cc1,6.31µM*,-10.5%,?,?,-4.9%
O=[N+]([O-])c1cccc(-c2nc(-c3cccs3)c(-c3cccs3)[nH]2)c1,12.6µM*,-25.8%,?,-14.6%,?
O=c1[nH]cnc2nc[nH]c12,nt,-7.9%,nt,nt,10.0%
SMILES,HCV inh,Vaccinia mCherry,Marburg entry inh,LASV entry inh,Vaccinia Venus
COc1ccc(NC(=O)COC(=O)Cn2cnc3ccccc32)cc1,31.1%,-18.3%,1.0%,2.9%,-1.9%
O=[N+]([O-])c1ccc(-c2nc(-c3cccs3)c(-c3cccs3)[nH]2)cc1,?,11.2µM*,?,?,?
CC(C(=O)c1ccc(-c2ccccc2)cc1)[n+]1ccccc1 (stereo unspecified),?,-27.5%,10µM*,?,-27.3%
N#Cc1cccnc1N1CCN(C(=O)c2cccc3c2C(=O)c2ccc(Cl)cc2S3(=O)=O)CC1,12.6µM*,i,nt,nt,-9.0%
COc1ccccc1NC(=O)Cc1noc(CSc2cc(C)c3ccccc3n2)n1,11.2µM*,nt,-11.2%,11.9%,nt
CN(C)c1ccc(C(=O)c2ccc(O)cc2O)cc1,-20.6%,?,9.9%,-18.1%,-17.5%
Nc1ccc(C(=O)OCC2=NC3C=c4ccccc4=CC3=N2)cc1 (stereo unspecified),nt,nt,1.64µM*,nt,nt
COc1ccc(S(=O)(=O)N(CC(=O)Nc2cc(Cl)ccc2C)Cc2ccccc2)cc1OC,nt,-10.2%,nt,?,-2.1%
Cc1cc(N2CCN(C(=O)c3ccco3)CC2)n2nc(-c3cccc(F)c3)cc2n1,10µM*,nt,?,-1.0%,nt
